In this experiment the test system is Zika virus NS2B-NS3 protease. Briefly: Primary screen GU AMC qHTS for Zika virus inhibitors (AID 1347154). Note: nearly all actives have a fitted effect of over 70% in size. Put shortly:
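Fluorogenic AMC-substrate cleavage by noncovalent NS2B-NS3 protease complex (25 nM, pH 8.0 Tris buffer with Tween 20) followed for 15 minutes at room temperature (~20% conversion). Percent inhibition from ex340/em450 signal change, fitted by 4-parameter Hill equation.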
(qHTS replaces the single test concentration by a dilution series.)

Results filed as inconclusive are left out. A call without a number means that no potency is given here. Unmarked numbers belong to inactive results. Active and inactive are the calls of the source. Calls come from the whole dose curve; as a rule, active = well fitted inhibition curve with a large enough effect; inconclusive = small, poorly fitted or top-dose-only effect; inactive = flat fitted curve, though single readings scatter.

For `CCCCC/C=C\CC1OC1CCCCCCCC(=O)O` (configuration not stated), the activity change, negative = inhibition was 6.59% [at 0.59 µM].

`Cc1c(C(=O)N(C)C2CCCCC2)sc2nc3ccc(N)cc3n12`: the Potency entry was “inactive”.
